# From PubChem BioAssay
# This is a sample that favours compounds with a hit; in the whole collection about 2.6% have one here.
# KKLEB cytotox = CF airway cell cytotoxicity counter-screen. 0.36% of 360,000 active. KKLEB CF airway cells viability, ATPlite luminescence, overnight; hits give low values; cells stimulated with P. aeruginosa culture filtrate. activity change (cytotoxicity), % at 5 µM;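 active means corrected activity change at or below -50% at 5 µM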
# Shn3 3UTR inh = reduces Shn3 3'UTR luciferase signal in osteoblasts; Clone20 osteoblast Shn3 3'UTR firefly luciferase, 24 h; inhibition, % at 12.5 µM; 0.52% of 360,000 active; AID 588674;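 active means mean inhibition of at least 75% with every replicate also reaching 75%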;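 further: 0% = median of neutral control wells and 100% = pilot-screen positive control compound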
# CF NFkB block = inhibitors of cystic fibrosis induced NF-kB | inhibition, % at 5 µM | 0.86% of 360,000 active | KKLEB NF-kB-GFP reporter, PAF-induced, GFP fluorescence overnight;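 active means at least 50% inhibition at 5 µM, scaled per plate between neutral and stimulator controls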;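 further: PAF is a Pseudomonas aeruginosa culture filtrate used as stimulus; plate controls were PAF-stimulated DMSO wells for no effect and unstimulated DMSO wells for full effect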
# Peg3 prom inh = Peg3 promoter activity inhibition; HeLa PEG-Prom luciferase reporter, luminescence, overnight; 1.7% of 360,000 active; inhibition, % at 20 µM;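 active means inhibition of at least 50% at 20 µM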
# HIF-2a inh = blocks HIF-2a reporter activity; inhibition, % at 18.8 µM; 786-0 RCC cells HIF-2a reporter, luciferase luminescence, overnight; 0.72% of 360,000 active; AID 624352;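 active means inhibition of the luminescence signal of 40% or more relative to plate controls, in a single-dose primary screen at 18.75 µM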
# Mdm2-MdmX confirm = confirmation of inhibitors of human Mdm2/MdmX interaction, set 2. shares compounds with HIF-2a inh. SaOS-2 split-luciferase Mdm2/MdmX complementation, luminescence. inhibition, % at 8 µM. 99% of 740 active;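 active means mean inhibition of the luminescence signal across two replicates at or above 26 percent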
# HIF-2a conf = HIF-2a inhibition, single concentration confirmation | 786-0 RCC cells, HIF-2a luciferase reporter luminescence, overnight | inhibition, % at 18.8 µM | shares compounds with HIF-2a inh | 56% of 1,800 active;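 active means mean inhibition across four replicates of at least 40 percent at the single tested concentration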
# HIF-1a cs = counter-screen for HIF-2a inhibitors: HIF-1a inhibition in MiaPaCa-2 cells; AID 651589; 72% of 1,800 active; shares compounds with HIF-2a inh; inhibition, % at 18.8 µM; MiaPaCa-2 HIF-1a luciferase reporter, desferoxamine, overnight;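 active means mean inhibition of the reporter signal across four replicates at the single tested dose of 50% or more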
# The depositor's hits bear a star; ? = inconclusive; nt = not tested or not shown.
SMILES,KKLEB cytotox,Shn3 3UTR inh,CF NFkB block,Peg3 prom inh,HIF-2a inh,Mdm2-MdmX confirm,HIF-2a conf,HIF-1a cs
COc1ccc(OC)c(S(=O)(=O)ON2C(=O)c3ccccc3C2=O)c1,0,56,-10,54*,57*,nt,60*,23
Cc1ccc(C(=O)COC(=O)COc2ccccc2[N+](=O)[O-])s1,7,-8,11,12,5,nt,nt,nt
COc1ccc(OCc2n(CC(=O)OC3CC(C)CCC3C(C)C)c3ccccc3[n+]2C)cc1 (stereo unspecified),-53*,-3,64*,100*,95*,102*,-5,103*
O=C(c1cnn(C(=O)c2ccco2)c1)c1ccccc1O,8,2,14,-9,4,nt,nt,nt
Cc1cc(C(=O)NNC(=O)COc2c(C)cc(Br)cc2C)n[nH]1,4,-10,-2,18,14,nt,nt,nt
O=C(Nc1ccc(Cl)cn1)C1CCN(c2ncnc3c2nc2n3CCCCC2)CC1,2,57,4,5,17,nt,nt,nt
Clc1nc(-c2ccccc2)c2ccccc2n1,7,10,11,11,9,nt,nt,nt
COc1ccc(NC(=O)CNC(=O)Cc2cccc3ccccc23)cc1,-5,-12,21,-5,5,nt,nt,nt
Cc1ccc(-c2nc3ccccc3c(=O)o2)cc1,8,-21,1,-140,-204,nt,nt,nt
Cc1ccc(NC(=O)C2CCCN2C(=O)NCc2ccccc2)cc1 (stereo unspecified),-6,4,7,20,2,nt,nt,nt
CCOC(=O)/C(=C\c1ccccc1)C(=O)c1cc(C(C)=O)c(Nc2ccccc2)s1,-34,98*,23,104*,95*,nt,88*,107*
CCOC(=O)c1c(NC(=O)c2c(-c3ccccc3)noc2C)sc(C)c1-c1ccccc1,0,81,-3,5,-13,102*,nt,nt
Cc1ccccc1C(=O)NNC(=O)c1cccc(Br)c1,3,-6,5,-9,-4,nt,nt,nt
CCN(CC)CCN1C(=O)/C(=C\c2ccc(Cl)c([N+](=O)[O-])c2)SC1=Nc1ccc(OC)cc1,-82*,96*,99*,102*,96*,nt,54*,104*
O=[N+]([O-])c1c(NCCCO)cc(N2CCCCCC2)c2nonc12,4,28,-9,22,10,nt,nt,nt
COc1ccc(NC(=O)C2Cc3c(-c4cccc(C(N)=O)c4)ccnc3O2)cc1OC (stereo unspecified),10,30,-15,1,2,nt,nt,nt
Cn1c(/C=C/c2ccc(Cl)cc2Cl)c([N+](=O)[O-])c(=O)n(C)c1=O,22,?,32,103*,69*,nt,41*,106*
O=C(NC1CCCC1)C(c1ccccc1)n1c(CSCCOc2ccccc2)nc2ccccc21 (stereo unspecified),nt,nt,nt,nt,65*,nt,79*,66*
CCN(CC)CCNC(=O)c1cc(-c2cccnc2)nc2ccc(S(=O)(=O)N3CCC(C)CC3)cc12,-10,11,-2,72*,64*,102*,-1,100*
NCCCCCc1nnc(SCc2ccccc2Cl)o1,-1,26,-20,13,68*,nt,83*,68*
COc1ccc(-c2c(C(=O)c3ccccc3)[nH]c(N)c2C(=O)c2ccc(Br)cc2)cc1OC,nt,nt,nt,nt,2,nt,nt,nt
O=C(/C(=C/c1ccc(Cl)cc1)c1nc2ccccc2[nH]1)c1cccs1,-61*,88*,98*,106*,93*,102*,nt,nt
COCCNc1nc(Oc2cccc(F)c2)c2sccc2n1,-14,3,33,7,8,nt,nt,nt
CCOc1cccc(NC(=O)c2cnccc2C(F)(F)F)c1,12,nt,-11,8,-2,nt,nt,nt
COC(=O)c1cccc(NC(=O)NC(=O)c2ccccc2Cl)c1,-25,23,-5,-1,57*,nt,64*,-68
CCCc1nc([N+](=O)[O-])c(S(=O)(=O)c2ccccc2)n1CC(C)C,-16,91*,55*,48,45*,nt,27,-43
